Sampled rows, rich in hits. Any-hit rate of the full collection: about 0.92%.
LAP4 TOR yeast – modulators of TOR pathway LAP4-GFP in S. cerevisiae | AID 2023 | S. cerevisiae LAP4-GFP multiplex, flow cytometry GFP, 3 h; median GFP as percent of DMSO wells | actives 0.34% (n = 320,000) | GFP response vs DMSO, % at 10 µM;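 active means GFP response vs DMSO above a set limit, about the screen mean plus 3 SD, cut at about 150% in these data; inconclusive means under 70 cell events counted for the yeast strain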
AGP1 TOR yeast – yeast TOR pathway AGP1-GFP modulation | S. cerevisiae AGP1-GFP multiplex flow cytometry, 3 h; GFP as percent of DMSO wells | GFP response vs DMSO, % at 10 µM | actives 0.02% (n = 320,000);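 active means GFP response relative to DMSO above a set limit, near screen average plus 3 SD, cut at about 150% in these data; inconclusive means fewer than 70 cells counted for the yeast strain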;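 further: median GFP channel fluorescence of the gated AGP1 strain per well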
CIT2 TOR yeast – yeast TOR pathway CIT2-GFP modulation | S. cerevisiae CIT2-GFP strain, flow cytometry, 3 h; 100 means same as DMSO wells | GFP response vs DMSO, % at 10 µM | actives 0.065% (n = 320,000) | AID 2029;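 active means GFP response relative to DMSO above a set limit, near the screen mean plus 3 SD, cut at about 150% in these data; inconclusive means Fewer than 70 cells measured for a yeast strain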;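 further: ratio of well median GFP fluorescence to mean of DMSO wells on the plate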
RPL19A TOR yeast – modulators of TOR pathway RPL19A-GFP in S. cerevisiae | S. cerevisiae RPL19A-GFP strain, flow cytometry, 3 h; active compounds read low | percent response vs DMSO, % at 10 µM | actives 0.3% (n = 330,000);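 active means percent response vs DMSO below 50%; inconclusive means fewer than 70 events counted for the yeast strain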;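 further: median channel GFP fluorescence of the barcoded RPL19A-GFP strain; ratio of sample median GFP to plate DMSO average so 100% = DMSO; lower means less RPL19A-GFP as with rapamycin TOR inhibition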
MEP2-GFP yeast – alters MEP2-GFP fluorescence in TOR pathway yeast screen | S. cerevisiae MEP2-GFP strain, flow cytometry GFP, 3 h; 100% = DMSO control level | GFP response vs DMSO, % at 10 µM | actives 0.51% (n = 330,000) | AID 2016;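 active means GFP response versus DMSO above a set limit, roughly screen mean plus 3 SD, cut at about 180% in these data; inconclusive means fewer than 70 cells counted for a yeast strain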;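 further: median GFP fluorescence of the barcode-gated MEP2-GFP cells per well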
An asterisk follows results filed as active; ? = inconclusive; · = no result given; [ ] = remark or other dose.

SMILES | LAP4 TOR yeast | AGP1 TOR yeast | CIT2 TOR yeast | RPL19A TOR yeast | MEP2-GFP yeast
O=C(O)CCC(=O)Nc1ccc(S(=O)(=O)c2ccc(NC(=O)CCC(=O)O)cc2)cc1 | 102 | 151* | 105 | 103 | 97
COc1cccc(N2CCN(S(=O)(=O)c3ccc(-c4coc(C)n4)cc3)CC2)c1 | 115 | 122 | 112 | 110 | 114
Cc1cc(OC2CCCCC2)nc(NCc2ccccc2)n1 | 109 | 100 | 100 | 100 | 104
CN(C(=O)CSc1nc(O)cc(=O)n1C1CCCC1)c1ccccc1 | 99 | 19 | ? | 53 | 270*[may fluoresce violet]
Cc1cc(C(=O)NNC(=O)c2c(-c3c(Cl)cccc3Cl)noc2C)no1 | 103 | 114 | 150*[may fluoresce green] | 92 | 106
S=c1[nH]nc(NCCCN2CCOCC2)s1 | 104 | 31 | 104 | 51 | 327*
COc1ccc(C(=O)Nc2nc(-c3ccccn3)cs2)cc1S(=O)(=O)N1CCOCC1 | 102 | 99 | 107 | 98 | 102
C=CCn1c(SCC(=O)Nc2ccc(F)cc2)nnc1-c1cnccn1 | 99 | 105 | 114 | 108 | 110
Cc1cc(/C=C(\C#N)C(=O)OCC(=O)Nc2ccc(OC(F)F)cc2)c(C)n1CC(C)C | 101 | 100 | 97 | 99 | 105
Cc1onc(-c2ccccc2)c1C(=O)Nc1nnc(-c2ccncc2)s1 | 109 | 99 | 93 | 102 | 104
CCCC1(C(=O)OC)NC(c2ccco2)C2C(=O)N(c3ccc(C)cc3)C(=O)C21 (stereo unspecified) | 91 | ? | · | 37*[may fluoresce violet] | 333*[may fluoresce violet]
O=C(CCCCCNC(=S)Nc1ccc(Cl)cc1)C[N+](=O)[O-] | 106 | 103 | 95 | 99 | 107
CCOc1cc(C(=O)Nc2nnc(S(=O)(=O)N3CCOCC3)s2)cc(OCC)c1OCC | 65 | ? | ? | 14*[may fluoresce violet] | 210*[may fluoresce violet]
COc1ccc(NC(=S)NCCCCCC(=O)C[N+](=O)[O-])cc1 | 251* | 84 | 63 | 88 | 119
Cc1cc(=O)c(C(=O)O)nn1-c1ccccc1C(F)(F)F | 96 | 109 | 105 | 107 | 106
COc1cccc(N2CCN(S(=O)(=O)c3ccc4nc(-c5ccccc5)[nH]c4c3)CC2)c1 | 90 | 30 | ? | · | 277*[may fluoresce violet]
COCc1c(C(=O)N/N=C(/C)c2ccc(OCc3ccccc3)cc2)nnn1-c1nonc1N | 86 | 97 | 107 | 106 | 110
O=S1(=O)N=C2CCCCCN2C(c2ccc(F)cc2)N1 (stereo unspecified) | 105 | ? | ? | 17*[may fluoresce violet] | 192*[may fluoresce violet]
CCCn1c(N)c(N(CCOC)C(=O)CSc2c(Cl)cccc2Cl)c(=O)[nH]c1=O | 106 | 99 | 94 | 95 | 99
Cc1ccc(N2C3=C(C(=O)CC(C)(C)C3)C(c3cn(C)nc3C)C3=C2CC(C)(C)CC3=O)cc1 | 149 | 113 | 153* | 104 | 180*
CSCC[C@H](NC(=O)c1cccs1)c1nnc2ccccn12 | 89 | 91 | 93 | 94 | 91
O=C1CC(Nc2ccc(N3CCOCC3)cc2)C(=O)N1CCc1ccccc1 (stereo unspecified) | 94 | 98 | 91 | 98 | 100
O=C(N/N=C/c1ccc(OCC(=O)N2CCCCC2)cc1)c1ccccc1O | 95 | 95 | 90 | 94 | 96
O=C(O)C(CO)(c1ccccc1)c1ccccc1 | 114 | 76 | 66 | 96 | 90
Cc1cccc(Oc2ccc3c(c2)cc(C(=O)O)n3C)c1 | 109 | 94 | 100 | 102 | 128
SMILES | LAP4 TOR yeast | AGP1 TOR yeast | CIT2 TOR yeast | RPL19A TOR yeast | MEP2-GFP yeast
O=C(O)c1cc(-c2c[nH]c3ccccc23)nc2cc3ccccc3cc12 | 69 | ? | ? | 23*[may fluoresce violet] | 636*[may fluoresce violet]
CCOc1cccc(NC(=O)c2cccc(F)c2)c1 | 95 | 88 | 89 | 93 | 99
COc1ccc(-c2cc3nc4n(c(=O)c3s2)CCCCC4)cc1 | 121 | 93 | 84 | 95 | 94
CCOC(=O)C1CCN(C(=O)c2cc3c(=O)n4cccc(C)c4nc3s2)CC1 | 76 | ? | ? | 54 | 200*[may fluoresce violet]
Cc1[nH]c(C)c(S(=O)(=O)N2CCN(c3ccccc3)CC2)c1C(=O)N1CCCCC1 | 116 | ? | ? | 47*[may fluoresce violet] | 509*[may fluoresce violet]
CN(C)CCCNC(=O)C(=O)Nc1cc2c3c(c1)CC(=O)N3CCC2 | 95 | 98 | 96 | 97 | 97
Cc1cc(-c2n[nH]c(=S)n2/N=C/C(Cl)=C/c2ccccc2)n[nH]1 | 90 | 102 | 107 | 107 | 101
CCc1nc2ccccc2c2nc3ccccc3n12 | 103 | 97 | 96 | 102 | 102
Cc1cc(C)c2nc(-c3ccncc3)cc(C(=O)N3CCN(Cc4ccccc4Cl)CC3)c2c1 | 98 | 100 | 100 | 100 | 98
CC1Sc2ccc(C(=O)OCc3ccccc3Cl)cc2NC1=O (stereo unspecified) | 108 | 101 | 91 | 98 | 103
COC(=O)c1cc(C(=O)Nc2cccc(C)n2)cc([N+](=O)[O-])c1 | 86 | · | ? | 50 | 225*[may fluoresce violet]
CCCn1c(=O)c2ccccc2n2c(SC(C)C(N)=O)nnc12 (stereo unspecified) | 59 | ? | ? | 33*[may fluoresce violet] | 198*[may fluoresce violet]
CCC(=O)N1CCc2cc(S(=O)(=O)CCC(=O)Nc3ccc(OC)cc3)ccc21 | 77 | ? | ? | 20*[may fluoresce violet] | 132
Cn1c(CN(O)S(=O)(=O)c2ccc(Cl)cc2)nnc1C(F)(F)F | 103 | 116 | 154*[may fluoresce green] | 93 | 104
CCC(CO)Oc1cc(NC(=O)c2ccccc2Cl)c2ncn(C(C)C)c2c1 (stereo unspecified) | 101 | 100 | 90 | 98 | 93
COc1ccccc1N=c1oc2cc(O)ccc2cc1C(N)=O | 94 | ? | ? | 15*[may fluoresce violet] | 298*[may fluoresce violet]
O=C(NCc1ccc2c(c1)OCO2)c1nc(Cn2cc(Br)cn2)no1 | 95 | 96 | 101 | 99 | 100
Cc1cc(C=C2C(=O)c3ccccc3C2=O)c(C)n1-c1ccc(C(=O)O)cc1 | 104 | · | 99 | 90 | 96
CN(C(=O)CC1C(=O)NCCN1Cc1ccc(F)c(F)c1)C1CCOCC1 (stereo unspecified) | 99 | · | 91 | 91 | 112
O=C(CCl)c1ccc2c(c1)CCN2C(=O)C1CC1 | 159* | 108 | 82 | 103 | 95
CN(C)N=C1c2cc(S(=O)(=O)N3CCOCC3)ccc2-c2ccc(S(=O)(=O)N3CCOCC3)cc21 | 87 | ? | ? | 47*[may fluoresce violet] | 269*[may fluoresce violet]
CCN(Cc1ccccc1)S(=O)(=O)c1ccc(C(=O)Nc2nnc(C)o2)cc1 | 188* | 101 | 92 | 94 | 104
